Targets with a hit are over-represented here; the source holds about 8,800 in all. About 0.5% of all pairs of compound and target were hits.
Columns and labels:
Assay in all cases: log2 fold change, soluble protein after heating vs DMSO (PISA); higher = thermal stabilisation; K562 lysate, 10 uM; active = over 0.2 and 3.5 SD of the protein, either way, in both replicates (recomputed)
lapatinib = compound: CS(=O)(=O)CCNCc1ccc(-c2ccc3ncnc(Nc4ccc(OCc5cccc(F)c5)c(Cl)c4)c3c2)o1 [lapatinib]
Method in brief: (§1)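 Quantification was by TMTpro 16plex LC-MS/MS with equalised channel sums, applied to the supernatant after 21,000xg for 90 min. Samples were crude K562 extract at 1 mg/mL protein in PBS pH 7.4 with 1 mM MgCl2, treated with 10 μM compound for 30 min, heated for 3 min across 48°C-58°C, pooled and brought to 0.5% NP-40 at 4°C. Values are log-two fold changes in thermal stability relative to solvent controls, from duplicates.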

pictilisib = compound: CS(=O)(=O)N1CCN(Cc2cc3nc(-c4cccc5[nH]ncc45)nc(N4CCOCC4)c3s2)CC1 [pictilisib]
Method in brief: as §1

crizotinib = compound: C[C@@H](Oc1cc(-c2cnn(C3CCNCC3)c2)cnc1N)c1c(Cl)ccc(F)c1Cl [crizotinib]
Method in brief: as §1

[1] = compound: C[C@H](C1=CC=C(C=C1)C(=O)NC2=C3C=CNC3=NC=C2)N
Method in brief: as §1

duvelisib = compound: C[C@H](Nc1ncnc2nc[nH]c12)c1cc2cccc(Cl)c2c(=O)n1-c1ccccc1 [duvelisib]
Method in brief: as §1

gandotinib = compound: Cc1cc(Nc2cc(CN3CCOCC3)c3nc(C)c(Cc4ccc(Cl)cc4F)n3n2)n[nH]1 [gandotinib]
Method in brief: as §1

tozasertib = compound: Cc1cc(Nc2cc(N3CCN(C)CC3)nc(Sc3ccc(NC(=O)C4CC4)cc3)n2)n[nH]1 [tozasertib]
Method in brief: as §1

doramapimod = compound: Cc1ccc(-n2nc(C(C)(C)C)cc2NC(=O)Nc2ccc(OCCN3CCOCC3)c3ccccc23)cc1 [doramapimod]
Method in brief: as §1

bafetinib = compound: Cc1ccc(NC(=O)c2ccc(CN3CC[C@H](N(C)C)C3)c(C(F)(F)F)c2)cc1Nc1nccc(-c2cncnc2)n1 [bafetinib]
Method in brief: as §1

[2] = compound: Cc1cccc(CC(=O)N2CCc3c2ccc(-c2cn(C)c4ncnc(N)c24)c3F)n1
Method in brief: as §1

Measured: log2 fold change

OPA1 isoform 2 (UniProt O60313)
UniProt O60313, sequence (O60313 whole entry, looked up): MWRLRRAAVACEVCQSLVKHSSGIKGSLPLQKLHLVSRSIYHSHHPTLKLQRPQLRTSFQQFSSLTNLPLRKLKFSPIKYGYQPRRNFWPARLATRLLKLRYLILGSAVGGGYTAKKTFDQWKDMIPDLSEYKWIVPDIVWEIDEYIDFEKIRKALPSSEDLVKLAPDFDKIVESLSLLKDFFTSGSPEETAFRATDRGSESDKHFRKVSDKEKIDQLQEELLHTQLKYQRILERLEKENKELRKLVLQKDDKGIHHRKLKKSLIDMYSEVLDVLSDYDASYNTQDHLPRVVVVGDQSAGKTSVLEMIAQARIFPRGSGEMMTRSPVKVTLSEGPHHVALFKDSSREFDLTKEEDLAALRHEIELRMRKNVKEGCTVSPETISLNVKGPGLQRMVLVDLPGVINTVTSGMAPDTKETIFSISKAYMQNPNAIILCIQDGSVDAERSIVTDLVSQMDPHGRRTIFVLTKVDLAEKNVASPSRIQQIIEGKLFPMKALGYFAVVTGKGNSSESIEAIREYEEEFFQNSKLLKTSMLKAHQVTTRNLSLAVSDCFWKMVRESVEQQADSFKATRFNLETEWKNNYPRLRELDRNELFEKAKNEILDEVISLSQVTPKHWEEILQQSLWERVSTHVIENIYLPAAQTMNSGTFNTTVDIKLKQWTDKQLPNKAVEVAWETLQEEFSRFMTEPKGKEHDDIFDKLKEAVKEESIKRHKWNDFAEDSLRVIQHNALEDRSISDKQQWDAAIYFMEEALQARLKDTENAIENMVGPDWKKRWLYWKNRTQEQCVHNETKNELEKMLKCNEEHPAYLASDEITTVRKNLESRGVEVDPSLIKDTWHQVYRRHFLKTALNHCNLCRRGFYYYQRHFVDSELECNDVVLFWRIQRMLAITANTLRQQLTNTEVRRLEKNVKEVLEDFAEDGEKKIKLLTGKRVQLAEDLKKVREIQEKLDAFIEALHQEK
active: gandotinib -0.248
inactive: lapatinib -0.017 | pictilisib 0.002 | crizotinib -0.096 | [1] -0.013 | duvelisib -0.002 | tozasertib 0.03 | doramapimod 0.023 | bafetinib -0.073 | [2] 0.048

PANK2 (UniProt Q9BZ23)
UniProt Q9BZ23, sequence (Q9BZ23 whole entry, looked up): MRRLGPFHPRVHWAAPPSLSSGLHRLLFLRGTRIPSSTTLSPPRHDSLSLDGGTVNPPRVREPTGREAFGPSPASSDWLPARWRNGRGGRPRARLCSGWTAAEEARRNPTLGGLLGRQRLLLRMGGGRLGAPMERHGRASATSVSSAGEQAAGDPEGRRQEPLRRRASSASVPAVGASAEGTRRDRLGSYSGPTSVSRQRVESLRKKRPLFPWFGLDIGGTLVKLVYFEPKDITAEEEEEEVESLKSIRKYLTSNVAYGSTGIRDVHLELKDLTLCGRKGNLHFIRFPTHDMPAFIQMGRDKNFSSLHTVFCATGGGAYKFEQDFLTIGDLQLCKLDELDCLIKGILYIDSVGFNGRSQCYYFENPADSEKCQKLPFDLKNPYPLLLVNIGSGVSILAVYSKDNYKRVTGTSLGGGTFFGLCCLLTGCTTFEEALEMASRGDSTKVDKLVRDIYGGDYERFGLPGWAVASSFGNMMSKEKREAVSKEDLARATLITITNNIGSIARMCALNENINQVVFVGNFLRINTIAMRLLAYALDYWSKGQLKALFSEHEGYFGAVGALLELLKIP
inactive: lapatinib 0.079 | pictilisib 0.143 | crizotinib -0.073 | [1] -0.023 | duvelisib -0.126 | gandotinib 0.077 | tozasertib 0.008 | doramapimod -0.008 | bafetinib -0.029 | [2] 0.095

NIT2 (UniProt Q9NQR4)
UniProt Q9NQR4, sequence (Q9NQR4 whole entry, looked up): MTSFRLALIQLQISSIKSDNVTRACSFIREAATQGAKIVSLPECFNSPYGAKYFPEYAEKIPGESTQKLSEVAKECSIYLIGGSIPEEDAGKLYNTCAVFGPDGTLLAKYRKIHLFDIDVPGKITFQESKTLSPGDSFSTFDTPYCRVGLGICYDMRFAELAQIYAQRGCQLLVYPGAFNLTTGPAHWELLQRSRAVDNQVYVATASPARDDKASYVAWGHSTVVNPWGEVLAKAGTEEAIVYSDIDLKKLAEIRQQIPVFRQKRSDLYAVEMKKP
inactive: lapatinib 0.002 | pictilisib -0.048 | crizotinib -0.026 | [1] -0.008 | duvelisib 0.011 | gandotinib -0.01 | tozasertib 0.002 | doramapimod -0.023 | bafetinib 0.011 | [2] -0.06

MYCBP2 (UniProt O75592)
inactive: lapatinib -0.042 | pictilisib -0.026 | crizotinib -0.07 | [1] -0.028 | duvelisib 0.023 | gandotinib 0.054 | tozasertib 0.023 | doramapimod 0.016 | bafetinib -0.004 | [2] 0.114

OTUD7B (UniProt Q6GQQ9)
UniProt Q6GQQ9, sequence (Q6GQQ9 whole entry, looked up): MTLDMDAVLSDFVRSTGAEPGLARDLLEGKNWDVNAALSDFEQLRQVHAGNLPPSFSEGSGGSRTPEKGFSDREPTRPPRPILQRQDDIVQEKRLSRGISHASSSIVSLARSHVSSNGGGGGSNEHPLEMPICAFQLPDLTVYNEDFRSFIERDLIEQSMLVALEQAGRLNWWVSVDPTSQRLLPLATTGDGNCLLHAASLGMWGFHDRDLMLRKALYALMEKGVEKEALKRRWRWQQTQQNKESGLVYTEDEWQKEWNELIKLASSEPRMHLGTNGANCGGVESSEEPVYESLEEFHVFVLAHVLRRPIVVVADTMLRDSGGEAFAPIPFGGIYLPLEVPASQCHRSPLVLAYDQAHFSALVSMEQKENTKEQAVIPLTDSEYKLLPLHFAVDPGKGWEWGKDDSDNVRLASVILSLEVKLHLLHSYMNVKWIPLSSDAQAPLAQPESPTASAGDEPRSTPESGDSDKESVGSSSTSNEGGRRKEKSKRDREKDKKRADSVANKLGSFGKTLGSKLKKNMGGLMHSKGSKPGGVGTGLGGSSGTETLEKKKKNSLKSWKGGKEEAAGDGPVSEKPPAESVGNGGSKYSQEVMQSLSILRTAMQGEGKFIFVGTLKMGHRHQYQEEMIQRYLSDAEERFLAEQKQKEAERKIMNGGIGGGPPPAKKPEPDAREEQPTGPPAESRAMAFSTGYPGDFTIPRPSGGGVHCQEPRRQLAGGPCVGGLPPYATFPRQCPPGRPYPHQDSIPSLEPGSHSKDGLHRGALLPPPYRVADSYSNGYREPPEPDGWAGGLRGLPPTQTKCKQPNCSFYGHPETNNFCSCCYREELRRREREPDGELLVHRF
inactive: lapatinib 0.033 | pictilisib 0.025 | crizotinib -0.099 | [1] 0.006 | duvelisib -0.041 | gandotinib 0.032 | tozasertib -0.01 | doramapimod -0.012 | bafetinib -0.003 | [2] 0.003

Source: the supplement of paper PMC10849652
